From article PMC6212833 come the findings set out here.

In all, about 2,000 compounds were measured (“B-score”: median about -0.0024, highest 2% from about 4 on). Only a selection was taken, and the highest values are over-represented in it overall.

The test has as its system Balamuthia mandrillaris (ATCC PRA-291) trophozoites, axenic culture. Description: primary screen, b score. To be noted: 20 µM. Put shortly: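 Trophozoites (3,000/well) in axenic medium exposed to library drugs at 20 µM in 0.2% DMSO for 72 h; viability by CellTiter Glo luminescence at 2, 4 and 8 h. Controls: vehicle and freeze-thaw amoeba lysate; B-score corrects row, column and edge effects.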
`Nc1nc(O)c2nc(CNc3ccc(C(=O)N[C@@H](CCC(=O)O)C(=O)O)cc3)cnc2n1` [131189-L3] had a B-score of -0.599.

In the case of `C[N+](C)(C)CCOP(=O)([O-])OP(=O)(O)OC[C@H]1O[C@@H](n2ccc(N)nc2=O)[C@H](O)[C@@H]1O`, the B-score is -1.73.

With `CN(C)c1ccc(C(=C2C=CC(=[N+](C)C)C=C2)c2ccc(N(C)C)cc2)cc1`, the B-score turned out to be 9.22.

`O=C(OOC(=O)c1ccccc1)c1ccccc1`: the B-score was -0.0136.

`CC(C)(C)CC(C)(C)c1cc(Cc2cc(C(C)(C)CC(C)(C)C)cc(-n3nc4ccccc4n3)c2O)c(O)c(-n2nc3ccccc3n2)c1` registered a B-score of -1.88.

`Cc1ccc(-c2ncc(Cl)cc2-c2ccc(S(C)(=O)=O)cc2)cn1`: the B-score came to 2.78.

The compound `Cc1nc2n(c(=O)c1CCN1CCC(c3noc4cc(F)ccc34)CC1)CCC[C@H]2O` showed a B-score of 0.893.

Compound `OCC(S)CS` (stereo not shown) registered a B-score of 8.18.

`CC(O)Cn1cnc2c1c(=O)n(C)c(=O)n2C` (stereo not shown) displayed a B-score of -3.33.

For `NS(=O)(=O)c1cc(C2(O)NC(=O)c3ccccc32)ccc1Cl` (stereo not shown), the B-score was 0.358.

In turn, `O[C@H]1[C@H](O)[C@@H](O)[C@H](O)[C@@H](O)[C@H]1O` displayed a B-score of -1.95.

In the case of `CC(C)/N=C(N)/N=C(\N)Nc1ccc(Cl)cc1` [131550-L3], the B-score is reported as -1.38.

In turn, `N=C(NCCCCCCNC(=N)NC(=N)Nc1ccc(Cl)cc1)NC(=N)Nc1ccc(Cl)cc1` came in with a B-score of 20.8.

`CC(C)/N=C(N)/N=C(\N)Nc1ccc(Cl)cc1` [131550-L2]: the B-score was 0.326.

Compound `Cc1cccc(C)c1NC(=O)C(C)N` (stereo not shown) came in with a B-score of 0.0863.

Compound `CC[C@@H](CO)NC(=O)[C@@H]1C=C2c3cccc4c3c(cn4C)C[C@H]2N(C)C1` [756841-L1] displayed a B-score of 0.825.

Consider `CC(=O)Oc1cc2c(s1)CCN([C@H](C(=O)C1CC1)c1ccccc1F)C2`, for which the B-score was determined as 0.0184.

In turn, `CN[C@@H]1[C@@H](O[C@H]2O[C@H](CO)[C@@H](N)[C@H](O)[C@H]2O)O[C@H]2C[C@@H](N)[C@H](O[C@H]3[C@H](O)[C@@H](O)[C@H](N)C[C@@H]3N)O[C@@H]2[C@@H]1O` returned a B-score of -1.36.

Compound `O=C(O)c1ccccc1-c1c2cc(I)c(=O)c(I)c-2oc2c(I)c(O)c(I)cc12` came in with a B-score of 14.8.

As to `N[C@@H]1[C@H]2CN(c3nc4c(cc3F)c(=O)c(C(=O)O)cn4-c3ccc(F)cc3F)C[C@@H]12`, the B-score is on record as -1.05.

As to `C#C[C@]1(O)CCC2C3CCc4cc(OC)ccc4C3CC[C@@]21C` (stereo partly shown), the B-score was -0.0352.

For `COc1cc2c(cc1OC)C(=O)C(CC1CCN(Cc3ccccc3)CC1)C2` (stereo not shown), the B-score was -0.41.

The compound `c1ccc2c(c1)Nc1ccccc1S2` yielded a B-score of 0.971.

In turn, `CC(=O)N[C@@H]1[C@@H](C(O)[C@H](O)CO)O[C@](O)(C(=O)O)C[C@@H]1O` (stereo partly shown) registered a B-score of -1.13.

In turn, `Cc1nc(Nc2ncc(C(=O)Nc3c(C)cccc3Cl)s2)cc(N2CCN(CCO)CC2)n1` [756746-L2] yielded a B-score of 1.19.

For `Cc1nc(Nc2ncc(C(=O)Nc3c(C)cccc3Cl)s2)cc(N2CCN(CCO)CC2)n1` [756746-L1], the B-score is 8.3.

Consider `C[C@H]1O[C@@H](O[C@H]2[C@@H](O)C[C@H](O[C@H]3[C@@H](O)C[C@H](O[C@H]4CC[C@@]5(C)[C@H](CC[C@@H]6[C@@H]5CC[C@]5(C)[C@@H](C7=CC(=O)OC7)CC[C@]65O)C4)O[C@@H]3C)O[C@@H]2C)C[C@H](O)[C@@H]1O`, for which the B-score is -0.38.

In turn, `CC(=O)Oc1ccccc1C(=O)Nc1ncc([N+](=O)[O-])s1` gave a B-score of -0.287.

In the case of `C=C1C[C@@H]2[C@H](CC[C@]3(C)C(=O)CC[C@@H]23)[C@@]2(C)C=CC(=O)C=C12`, the B-score turned out to be 7.82.

`C=C1CC2C(CC[C@]3(C)C(=O)CCC23)[C@@]2(C)C=CC(=O)C=C12` (stereo partly shown) returned a B-score of -0.0158.

With `C[C@]12CC[C@H](O)CC1=CCC1C2CC[C@]2(C)C(=O)CC[C@@H]12` (stereo partly shown), the B-score amounted to 0.449.

`CCN1CCN(c2cc3c(cc2F)c(=O)c(C(=O)O)cn3C2CC2)CC1` came in with a B-score of -2.37.

Compound `CO/N=C(\C(=O)N[C@@H]1C(=O)N2C(C(=O)O)=C(COC(C)=O)CS[C@H]12)c1csc(N)n1` registered a B-score of 2.94.

Take `N[C@@H](Cc1ccccc1)C(=O)O`: the B-score was -1.27.

As for `C#CC1(O)CCC2C3CCC4=C/C(=N/O)CCC4C3CCC21CC` (stereo not shown), the B-score is recorded as -0.44.

`CC(C)(O)c1ccccc1CC[C@@H](SCC1(CC(=O)O)CC1)c1cccc(/C=C/c2ccc3ccc(Cl)cc3n2)c1` displayed a B-score of -1.02.

In turn, `Oc1c(Cl)cc(Cl)cc1Sc1cc(Cl)cc(Cl)c1O` showed a B-score of -2.1.

As to `CC(=O)OCC1=C(C(=O)O)N2C(=O)[C@@H](NC(=O)Cc3cccs3)[C@H]2SC1`, the B-score worked out at 4.7.

The compound `CC(=O)OCC1=C(C(=O)O)N2C(=O)[C@@H](NC(=O)CC#N)[C@H]2SC1` came in with a B-score of -1.27.

In turn, `CC(=O)OCC1=C(C(=O)O)N2C(=O)[C@@H](NC(=O)CSc3ccncc3)[C@H]2SC1` gave a B-score of -1.22.

`Cc1cn([C@H]2C[C@H](N=[N+]=[N-])[C@@H](CO)O2)c(=O)[nH]c1=O` [735592-L3] gave a B-score of -1.48.

As for `CC(C)(C)NC(=O)[C@H]1C[C@@H]2CCCC[C@@H]2CN1C[C@@H](O)[C@H](Cc1ccccc1)NC(=O)[C@@H](CC(N)=O)NC(=O)c1ccc2ccccc2n1`, the B-score is reported as -1.24.

For the compound `NC[C@@H]1O[C@H](O[C@@H]2[C@@H](CO)OC(O[C@@H]3[C@@H](O)[C@H](N)C[C@H](N)[C@H]3OC3O[C@H](CN)[C@@H](O)[C@H](O)[C@H]3N)[C@@H]2O)[C@H](N)[C@@H](O)[C@@H]1O` (stereo partly shown), the B-score is recorded as 0.82.

`CC[C@H]1OC(=O)[C@H](C)[C@@H](O[C@H]2C[C@@](C)(OC)[C@@H](O)[C@H](C)O2)[C@H](C)[C@@H](O[C@@H]2O[C@H](C)C[C@H](N(C)C)[C@H]2O)[C@](C)(O)C[C@@H](C)/C(=N\OCOCCOC)[C@H](C)[C@@H](O)[C@]1(C)O` displayed a B-score of 0.27.

Compound `CCC1=C(C)CN(C(=O)NCCc2ccc(S(=O)(=O)NC(=O)N[C@H]3CC[C@H](C)CC3)cc2)C1=O` showed a B-score of 1.92.

On to `O=C(O)C[C@H](O)C[C@H](O)/C=C/c1c(C2CC2)nc2ccccc2c1-c1ccc(F)cc1`, for which the B-score was -0.609.

`COCc1c(C(C)C)nc(C(C)C)c(/C=C/[C@@H](O)C[C@@H](O)CC(=O)O)c1-c1ccc(F)cc1` returned a B-score of 13.3.

For `CC(C)c1nc(N(C)S(C)(=O)=O)nc(-c2ccc(F)cc2)c1/C=C/[C@@H](O)C[C@@H](O)CC(=O)O`, the B-score is 3.13.

The compound `CC(C)NCC(O)COc1cccc2ccccc12` (stereo not shown) came in with a B-score of 0.797.

In turn, `CC(C)NC[C@H](O)COc1cccc2ccccc12` displayed a B-score of -4.66.

`CC[N+](CC)(CC)CCOc1cccc(OCC[N+](CC)(CC)CC)c1OCC[N+](CC)(CC)CC` gave a B-score of 5.36.

For the compound `CC(Cc1ccccc1)(NC(=O)CN)c1ccccc1` (stereo not shown), the B-score was 1.27.

`CC[C@H]1CN2CCC1C[C@@H]2[C@@H](O)c1ccnc2ccc(OC)cc12` (stereo partly shown): the B-score is listed as 0.0568.

`CCCCC1(COC(=O)CCC(=O)O)C(=O)N(c2ccccc2)N(c2ccccc2)C1=O` displayed a B-score of -1.04.

As for `O=C1CC[C@@H](N2C(=O)c3ccccc3C2=O)C(=O)N1`, the B-score is recorded as -1.22.
